Measured values: PubChem BioAssay (Tox21)
“And” between values parts separate entries of the source, which are not always exact repeats. Equal values may be shown once. Inconclusive results are not listed. Entries that show only a call come without a potency. More than one record can exist for a structure, and the calls need not agree. The source made the active and inactive calls. Unless noted, the call rests on the fitted dose curve; in most records, active means well fitted curve in the direction sought with a large enough effect in the repeat runs; inconclusive means weak or mixed curves; inactive means no such curve, though single readings can be large; an effect the other way counts as inactive or inconclusive.

Columns and labels:
[1] = Caspase-3/7 induction in HepG2 cells by small molecules, qHTS assay (AID 1346978); conditions: HepG2 caspase-3/7 activation, Caspase-Glo luminescence, 17 h; series mostly up to 92.4 µM; further: nearly all actives have a fitted effect of over 15% in size; further: potency means the concentration at half of the fitted maximal effect
Outline: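 Wild-type HepG2 cells, 2,000/well, settled 5 hr at 37 C and 5% CO2, then compound-treated for 17 hr; caspase-3/7 activity read by luminescent Caspase-Glo 3/7 after 30 min at room temperature.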

[2] = Caspase-3/7 induction in CHO-K1 cells by small molecules, qHTS cell viability counter screen (AID 1346979); conditions: CellTiter-Fluor fluorescence, 17 h; series mostly up to 92.4 µM; further: nearly all actives have a fitted effect of over 35% in size; further: potency means the concentration at half of the fitted maximal effect
Outline: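 Cytotoxicity counter screen run in parallel with the caspase-3/7 assay: CHO-K1 cells, 16hr compound treatment at 37C, then CellTiter-Fluor for 1hr before fluorescence reading.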

[3] = Caspase-3/7 induction in CHO-K1 cells by small molecules, qHTS assay (AID 1346980); conditions: CHO-K1 caspase-3/7 induction, Caspase-Glo luminescence, 17 h; series mostly up to 92.4 µM; further: nearly all actives have a fitted effect of over 15% in size
Outline: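 Wild-type CHO-K1 cells exposed to compounds for 17hr at 37 C, 5% CO2. Caspase-3/7 activity then measured by Caspase-Glo 3/7 luminescence after 30min at room temperature.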

[4] = molecular target: Nuclear receptor subfamily 1 group I member 2 (Homo sapiens) (UniProt O75469); test: Human pregnane X receptor (PXR) small molecule agonists, qHTS assay (AID 1346982); conditions: PXR-Luc HepG2, CYP3A4 luciferase reporter, 24 h; series mostly up to 92.4 µM; further: nearly all actives have a fitted effect of over 35% in size; further: potency means the concentration at half of the fitted maximal effect
Outline: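 PXR-Luc HepG2 reporter cells (CYP3A4-driven luciferase) in 5% charcoal-stripped FBS medium, plated 5 h before compound addition, then treated 24 h at 37C. Luciferase read by ONE-Glo luminescence after 30 min at room temperature.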

[5] = molecular target: Acetylcholinesterase (Homo sapiens) (UniProt P22303); test: Acetylcholinesterase (AChE) small molecule antagonists: enzyme-based qHTS assay (AID 1347397; calls by dose curve; further: nearly all actives have a fitted effect of over 55% in size; further: potency means the concentration at half of the fitted maximal effect); conditions: Potency: AChE enzyme activity inhibition; series mostly up to 115 µM
Outline: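 Enzyme inhibition was scored from DTNB-detected thiocholine formed by recombinant human AChE acting on acetylthiocholine. The 30 min compound preincubation and 10 min substrate reaction were both run at room temperature, with DMSO as vehicle control.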

[6] = molecular target: Acetylcholinesterase (Homo sapiens) (UniProt P22303); test: Acetylcholinesterase (AChE) small molecule antagonists: fluorescence cell-based qHTS assay (AID 1347398; calls by dose curve; further: nearly all actives have a fitted effect of over 50% in size; further: potency means the concentration at half of the fitted maximal effect); conditions: SH-SY5Y cells; Potency: AChE activity; series mostly up to 115 µM
Outline: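 Endogenous acetylcholinesterase of SH-SY5Y neuroblastoma cells is measured in situ. After overnight attachment and 30 min compound exposure, cells receive acetylthiocholine and Thiolite Green; fluorescence is read after 40 min at room temperature.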

[7] = molecular target: Acetylcholinesterase (Homo sapiens) (UniProt P22303); test: Acetylcholinesterase (AChE) small molecule antagonists: enzyme-based qHTS assay with human liver microsomes (AID 1347399; calls by dose curve; further: nearly all actives have a fitted effect of over 60% in size; further: potency means the concentration at half of the fitted maximal effect); conditions: Potency: qHTS inhibition; series mostly up to 115 µM
Outline: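 Recombinant human AChE (50 mU/mL in the enzyme mix) and human liver microsomes (0.25 mg/mL final) were preincubated with compound and NADPH (0.25 mg/mL final) for 30 min at 37 C. Acetylthiocholine/DTNB was then added; thiocholine was read colorimetrically after 10 min at room temperature.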

[8] = molecular target: Cytochrome P450 2D6 (Homo sapiens) (UniProt P10635); test: Cytochrome P450 Family 2 Subfamily D Member 6 (CYP2D6) small molecule antagonists: luciferase reporter qHTS assay (AID 1671196); conditions: P450-Glo CYP2D6 enzyme assay, luciferin luminescence, 1 h; series mostly up to 115 µM; further: nearly all actives have a fitted effect of over 50% in size; further: potency means the concentration at half of the fitted maximal effect
Outline: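 Cell-free P450-Glo system: CYP2D6 with proluciferin substrate was pre-incubated with compound for 10 min, then reacted with NADPH regeneration for 1 h at room temperature. Luciferin product was detected after 20 min, and data were reported as relative luminescence units.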

[9] = molecular target: Cytochrome P450 2C19 (Homo sapiens) (UniProt P33261); test: Cytochrome P450 Family 2 Subfamily C Member 19 (CYP2C19) small molecule antagonists: luciferase reporter qHTS assay (AID 1671197); conditions: P450-Glo CYP2C19 enzyme, luciferin luminescence, 1 h; series mostly up to 115 µM; further: nearly all actives have a fitted effect of over 65% in size; further: potency means the concentration at half of the fitted maximal effect
Outline: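 Compounds were tested on CYP2C19 activity via proluciferin conversion to luciferin. The 37C, 1 h reaction followed NADPH addition; detection reagent stopped it.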

[10] = molecular target: Cytochrome P450 2C9 (Homo sapiens) (UniProt P11712); test: Cytochrome P450 Family 2 Subfamily C Member 9 (CYP2C9) small molecule antagonists: luciferase reporter qHTS assay (AID 1671198); conditions: P450-Glo CYP2C9 enzyme assay, luciferin luminescence; series mostly up to 115 µM; further: nearly all actives have a fitted effect of over 50% in size; further: potency means the concentration at half of the fitted maximal effect
Outline: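 P450-Glo proluciferin substrate with CYP2C9 enzyme; 10 min RT preincubation, then NADPH regeneration 1 h at 37C; luciferin detection reagent 20 min RT, luminescence in relative luminescence units.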

[11] = molecular target: Cytochrome P450 1A2 (Homo sapiens) (UniProt P05177); test: Cytochrome P450 Family 1 Subfamily A Member 2 (CYP1A2) small molecule antagonists: luciferase reporter qHTS assay (AID 1671199); conditions: P450-Glo CYP1A2 enzyme, luciferin luminescence, 1 h; series mostly up to 115 µM; further: nearly all actives have a fitted effect of over 50% in size; further: potency means the concentration at half of the fitted maximal effect
Outline: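 P450-Glo CYP1A2 enzyme–proluciferin substrate mix with compound 10 min at room temperature, then NADPH regeneration 1 h at room temperature. Luciferin detection reagent added, luminescence read after 20 min; furafylline positive control.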

[12] = molecular target: Cytochrome P450 3A4 (Homo sapiens) (UniProt P08684); test: Cytochrome P450 Family 3 Subfamily A Member 4 (CYP3A4) small molecule antagonists: luciferase reporter qHTS assay (AID 1671201); conditions: P450-Glo CYP3A4 enzyme, luciferin luminescence, 1 h; series mostly up to 115 µM; further: nearly all actives have a fitted effect of over 50% in size; further: potency means the concentration at half of the fitted maximal effect
Outline: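 qHTS, 1536-well. CYP3A4 + proluciferin substrate, cpd 10 min RT → NADPH regen 1 h RT → detection reagent 20 min → luminescence (RLU). Ketoconazole positive control.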

[13] = Caspase-3/7 induction in HepG2 cells by small molecules, qHTS cell viability counter screen (AID 1346981); conditions: CellTiter-Fluor fluorescence, 17 h; series mostly up to 92.4 µM; further: nearly all actives have a fitted effect of over 30% in size; further: potency means the concentration at half of the fitted maximal effect
Outline: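 Wild-type HepG2 cells, 2,000/well, settled 5 hr at 37 C, 5% CO2 before compound addition. Viability read by CellTiter-Fluor fluorescence, reagent added after 16 hr compound exposure, then 1 hr at 37C, in the same wells as the caspase read.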

[14] = molecular target: Nuclear receptor subfamily 1 group I member 2 (Homo sapiens) (UniProt O75469); test: CYP3A4 induction through human pregnane X receptor (PXR) by small molecules, qHTS assay (AID 1346984); conditions: DPX-2 HepG2 PXR, CYP3A4-luciferin luminescence, 24 h; series mostly up to 46.1 µM; further: nearly all actives have a fitted effect of over 40% in size
Outline: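 DPX-2 HepG2 cells carrying a PXR response element and CYP3A4-promoter luciferase construct, treated with compounds 24 hr at 37C. Then P450-Glo CYP3A4 Luciferin-IPA substrate (3uM final) for 3 hr at 37C, One-Glo added, luminescence read.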

[15] = molecular target: Nuclear receptor subfamily 1 group I member 2 (Homo sapiens) (UniProt O75469); test: Human pregnane X receptor (PXR) activation by small molecules, qHTS assay (AID 1346985); conditions: DPX-2 HepG2 CYP3A4-luciferase, 24 h; series mostly up to 38.3 µM; further: nearly all actives have a fitted effect of over 40% in size
Outline: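 DPX-2 cells (HepG2 co-transfected with a PXR response element and a CYP3A4-promoter luciferase construct) were seeded at 2,000 per well, rested 5 hr at 37C, then exposed to DMSO-dissolved compounds for 24 hr. Activation was read as luciferase luminescence.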

[16] = molecular target: Voltage-gated inwardly rectifying potassium channel KCNH2 (Homo sapiens) (UniProt Q12809); test: Human Ether-a-go-go-Related Gene (hERG) channel small molecule antagonists: fluorescence cell-based qHTS assay (AID 1671200); conditions: hERG-U2OS cells, FluxOR thallium flux fluorescence; series mostly up to 76.8 µM; further: nearly all actives have a fitted effect of over 50% in size; further: potency means the concentration at half of the fitted maximal effect
Outline: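 Fluorescence at 540 nm emission (480 nm excitation) was recorded kinetically for 2 min at 1-second intervals once the thallium-containing stimulus reached cells previously loaded with FluxOR II dye.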

[17] = molecular target: Acetylcholinesterase (Homo sapiens) (UniProt P22303); test: Acetylcholinesterase (AChE) small molecule antagonists: colormetric cell-based qHTS assay (AID 1347395; calls by dose curve; further: nearly all actives have a fitted effect of over 30% in size; further: potency means the concentration at half of the fitted maximal effect); conditions: SH-SY5Y cells AChE activity, colorimetric (Ellman); series mostly up to 115 µM
Outline: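 Cells (SH-SY5Y, 2,000 per well) are seeded and left overnight at 37 C. Compound is added for 30 min, then DTNB and acetylthiocholine for a further 90 min at 37 C before absorbance-based thiocholine detection.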

Voltage-gated inwardly rectifying potassium channel KCNH2 (Homo sapiens), sequence (Q12809 whole entry, looked up): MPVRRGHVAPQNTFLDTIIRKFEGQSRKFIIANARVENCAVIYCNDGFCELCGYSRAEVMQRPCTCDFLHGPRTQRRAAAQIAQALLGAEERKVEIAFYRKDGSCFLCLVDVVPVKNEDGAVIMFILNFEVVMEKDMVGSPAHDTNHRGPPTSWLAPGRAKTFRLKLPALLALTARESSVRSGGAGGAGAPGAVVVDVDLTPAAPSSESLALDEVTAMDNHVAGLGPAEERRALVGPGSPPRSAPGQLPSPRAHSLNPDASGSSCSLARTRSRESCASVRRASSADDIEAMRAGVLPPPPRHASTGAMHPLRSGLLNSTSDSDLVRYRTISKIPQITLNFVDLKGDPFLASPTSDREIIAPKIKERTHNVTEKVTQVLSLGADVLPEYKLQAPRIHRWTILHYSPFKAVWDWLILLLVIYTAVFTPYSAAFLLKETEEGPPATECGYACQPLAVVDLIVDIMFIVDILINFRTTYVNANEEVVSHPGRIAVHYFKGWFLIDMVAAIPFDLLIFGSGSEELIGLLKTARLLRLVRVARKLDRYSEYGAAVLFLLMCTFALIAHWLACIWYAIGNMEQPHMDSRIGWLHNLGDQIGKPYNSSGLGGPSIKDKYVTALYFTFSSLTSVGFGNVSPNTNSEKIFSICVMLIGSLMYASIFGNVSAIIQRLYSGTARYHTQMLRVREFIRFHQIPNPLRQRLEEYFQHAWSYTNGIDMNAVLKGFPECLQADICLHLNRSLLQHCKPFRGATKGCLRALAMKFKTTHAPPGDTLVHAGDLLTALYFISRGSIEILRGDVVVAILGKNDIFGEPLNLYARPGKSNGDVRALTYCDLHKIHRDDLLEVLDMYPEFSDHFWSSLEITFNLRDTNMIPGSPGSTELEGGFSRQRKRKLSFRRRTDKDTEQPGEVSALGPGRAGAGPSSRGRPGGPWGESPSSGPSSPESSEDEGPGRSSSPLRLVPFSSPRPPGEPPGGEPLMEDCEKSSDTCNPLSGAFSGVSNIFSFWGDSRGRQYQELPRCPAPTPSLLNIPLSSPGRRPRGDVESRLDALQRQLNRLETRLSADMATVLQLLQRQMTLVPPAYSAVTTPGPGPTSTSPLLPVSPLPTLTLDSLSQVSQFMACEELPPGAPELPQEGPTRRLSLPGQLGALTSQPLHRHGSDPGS
Cytochrome P450 2C9 (Homo sapiens), sequence (P11712 whole entry, looked up): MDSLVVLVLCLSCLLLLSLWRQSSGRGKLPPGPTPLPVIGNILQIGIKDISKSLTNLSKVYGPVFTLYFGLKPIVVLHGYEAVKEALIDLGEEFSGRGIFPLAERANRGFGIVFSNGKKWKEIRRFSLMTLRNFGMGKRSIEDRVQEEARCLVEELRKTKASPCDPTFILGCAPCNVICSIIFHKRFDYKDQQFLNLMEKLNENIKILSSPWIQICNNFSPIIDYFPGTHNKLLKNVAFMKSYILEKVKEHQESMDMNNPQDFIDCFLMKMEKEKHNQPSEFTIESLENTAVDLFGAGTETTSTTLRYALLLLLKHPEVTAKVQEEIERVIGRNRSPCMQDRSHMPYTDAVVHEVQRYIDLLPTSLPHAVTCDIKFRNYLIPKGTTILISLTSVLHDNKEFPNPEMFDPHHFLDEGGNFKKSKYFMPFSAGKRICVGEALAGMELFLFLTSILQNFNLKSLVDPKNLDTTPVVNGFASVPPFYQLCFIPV
Cytochrome P450 1A2 (Homo sapiens), sequence (P05177 whole entry, looked up): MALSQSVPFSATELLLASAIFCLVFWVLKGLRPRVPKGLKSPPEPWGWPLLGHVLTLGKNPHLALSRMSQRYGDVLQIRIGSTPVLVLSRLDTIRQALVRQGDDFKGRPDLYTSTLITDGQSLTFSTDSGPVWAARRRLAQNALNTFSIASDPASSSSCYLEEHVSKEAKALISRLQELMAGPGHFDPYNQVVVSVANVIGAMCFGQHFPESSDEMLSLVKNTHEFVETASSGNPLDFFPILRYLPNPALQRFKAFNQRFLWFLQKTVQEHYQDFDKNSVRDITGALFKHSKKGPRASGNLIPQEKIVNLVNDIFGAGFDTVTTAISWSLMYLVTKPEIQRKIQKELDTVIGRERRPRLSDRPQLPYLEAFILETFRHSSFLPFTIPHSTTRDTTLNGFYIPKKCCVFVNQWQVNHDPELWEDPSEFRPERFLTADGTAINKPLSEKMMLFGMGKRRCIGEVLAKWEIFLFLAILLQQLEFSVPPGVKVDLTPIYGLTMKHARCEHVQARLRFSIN
Acetylcholinesterase (Homo sapiens), sequence (P22303 whole entry, looked up): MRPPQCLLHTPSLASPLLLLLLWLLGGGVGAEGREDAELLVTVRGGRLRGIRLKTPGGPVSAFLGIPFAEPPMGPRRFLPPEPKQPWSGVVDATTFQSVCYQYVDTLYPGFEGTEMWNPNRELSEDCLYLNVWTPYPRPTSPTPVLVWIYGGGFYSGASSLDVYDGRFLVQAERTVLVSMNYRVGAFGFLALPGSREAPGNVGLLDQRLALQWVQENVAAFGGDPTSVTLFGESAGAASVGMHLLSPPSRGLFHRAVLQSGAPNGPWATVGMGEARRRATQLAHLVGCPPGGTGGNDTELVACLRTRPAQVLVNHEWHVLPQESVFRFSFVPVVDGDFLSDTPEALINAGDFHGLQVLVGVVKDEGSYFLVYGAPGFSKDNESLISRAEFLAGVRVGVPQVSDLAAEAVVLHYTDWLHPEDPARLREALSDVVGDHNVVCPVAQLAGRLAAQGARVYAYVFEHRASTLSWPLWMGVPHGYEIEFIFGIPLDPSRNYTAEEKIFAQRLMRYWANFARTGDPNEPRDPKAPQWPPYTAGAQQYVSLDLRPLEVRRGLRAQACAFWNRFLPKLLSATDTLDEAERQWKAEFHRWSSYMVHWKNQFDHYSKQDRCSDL
Cytochrome P450 3A4 (Homo sapiens), sequence (P08684 whole entry, looked up): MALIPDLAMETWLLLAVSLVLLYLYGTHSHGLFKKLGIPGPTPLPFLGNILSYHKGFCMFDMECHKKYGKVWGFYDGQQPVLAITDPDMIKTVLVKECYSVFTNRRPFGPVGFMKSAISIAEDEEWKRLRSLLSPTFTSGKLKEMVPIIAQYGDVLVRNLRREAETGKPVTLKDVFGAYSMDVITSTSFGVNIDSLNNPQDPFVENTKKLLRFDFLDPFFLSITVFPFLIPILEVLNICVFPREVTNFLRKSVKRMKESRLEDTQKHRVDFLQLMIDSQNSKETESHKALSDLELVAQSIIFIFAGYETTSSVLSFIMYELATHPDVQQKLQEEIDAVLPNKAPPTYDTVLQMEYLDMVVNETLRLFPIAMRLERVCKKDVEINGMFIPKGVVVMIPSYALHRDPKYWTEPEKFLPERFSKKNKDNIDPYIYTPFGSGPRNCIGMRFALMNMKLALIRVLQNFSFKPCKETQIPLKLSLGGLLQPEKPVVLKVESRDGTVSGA
Cytochrome P450 2C19 (Homo sapiens), sequence (P33261 whole entry, looked up): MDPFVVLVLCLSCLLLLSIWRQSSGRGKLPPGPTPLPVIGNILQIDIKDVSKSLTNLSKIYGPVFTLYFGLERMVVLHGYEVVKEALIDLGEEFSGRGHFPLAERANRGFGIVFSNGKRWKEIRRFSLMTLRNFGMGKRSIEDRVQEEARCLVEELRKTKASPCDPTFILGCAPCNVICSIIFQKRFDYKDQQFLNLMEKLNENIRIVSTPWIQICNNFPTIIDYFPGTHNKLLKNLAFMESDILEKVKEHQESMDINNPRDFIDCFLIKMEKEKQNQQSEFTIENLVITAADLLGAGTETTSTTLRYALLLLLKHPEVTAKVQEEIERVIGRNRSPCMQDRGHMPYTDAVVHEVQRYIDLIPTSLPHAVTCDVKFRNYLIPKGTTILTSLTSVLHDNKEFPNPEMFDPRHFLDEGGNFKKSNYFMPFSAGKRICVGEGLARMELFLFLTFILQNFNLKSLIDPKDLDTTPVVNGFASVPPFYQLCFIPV
Cytochrome P450 2D6 (Homo sapiens), sequence (P10635 whole entry, looked up): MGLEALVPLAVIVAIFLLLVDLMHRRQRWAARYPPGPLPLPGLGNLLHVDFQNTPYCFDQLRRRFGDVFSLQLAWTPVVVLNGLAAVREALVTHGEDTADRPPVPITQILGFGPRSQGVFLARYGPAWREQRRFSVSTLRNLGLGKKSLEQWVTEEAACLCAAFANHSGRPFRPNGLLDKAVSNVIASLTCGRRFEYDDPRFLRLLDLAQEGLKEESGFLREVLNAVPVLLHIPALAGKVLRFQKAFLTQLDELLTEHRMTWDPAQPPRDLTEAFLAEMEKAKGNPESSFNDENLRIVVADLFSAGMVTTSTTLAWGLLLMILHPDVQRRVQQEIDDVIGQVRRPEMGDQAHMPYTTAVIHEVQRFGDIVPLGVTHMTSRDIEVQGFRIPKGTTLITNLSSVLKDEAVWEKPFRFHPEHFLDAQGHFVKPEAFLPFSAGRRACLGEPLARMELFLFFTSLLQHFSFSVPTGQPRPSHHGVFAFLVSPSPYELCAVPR
Nuclear receptor subfamily 1 group I member 2 (Homo sapiens), sequence (O75469 whole entry, looked up): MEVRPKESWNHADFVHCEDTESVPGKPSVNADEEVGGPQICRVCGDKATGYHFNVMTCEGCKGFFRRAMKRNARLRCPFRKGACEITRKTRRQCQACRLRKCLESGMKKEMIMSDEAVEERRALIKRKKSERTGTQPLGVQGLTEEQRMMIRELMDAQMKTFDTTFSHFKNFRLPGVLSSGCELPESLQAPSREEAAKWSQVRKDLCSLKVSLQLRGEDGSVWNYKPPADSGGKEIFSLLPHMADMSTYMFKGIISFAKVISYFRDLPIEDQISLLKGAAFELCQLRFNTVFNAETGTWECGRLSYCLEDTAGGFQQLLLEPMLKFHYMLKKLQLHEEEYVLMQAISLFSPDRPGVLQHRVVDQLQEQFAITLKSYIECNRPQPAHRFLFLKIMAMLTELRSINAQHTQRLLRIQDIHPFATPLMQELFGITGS

SMILES | Potency [1] | Potency [2] | Potency [3] | Potency [4] | Potency [5] | Potency [6] | Potency [7] | Potency [8] | Potency [9] | Potency [10] | Potency [11] | Potency [12] | Potency [13] | Potency [14] | Potency [15] | Potency [16] | Potency [17]
Clc1ccc(C(Cl)(Cl)Cl)c(Cl)c1 | inactive | inactive | inactive | inactive | inactive | inactive | inactive | 31.9 µM (active) | 80.2 µM (active) | inactive |  |  |  |  |  |  | 
CC(C)(C)c1ccc(CSc2cnn(C(C)(C)C)c(=O)c2Cl)cc1 | inactive | 0.0172 µM (active) | inactive | inactive | inactive | inactive | inactive |  | 7.96 µM (active) | 6.33 µM (active) | 25.2 µM (active) | inactive |  |  |  |  | 
CCCCCCCCCCCCCCCC[n+]1ccccc1 | inactive | 25.5 µM (active) [middle of 4 runs] |  | 10.1 µM (active) and inactive and 12 µM (active) |  |  | inactive |  | inactive |  | inactive |  | 63.9 µM (active) and 61.1 µM (active) and 26.9 µM (active) | inactive | inactive |  | 
O=S(=O)(c1ccc(Cl)cc1)c1ccc(Cl)cc1 | inactive | 41.1 µM (active) | inactive | 22 µM (active) | inactive | inactive | inactive |  | 0.161 µM (active) |  | 34 µM (active) |  |  |  |  | 47.7 µM (active) | 
CCCCCCCCCCCCCC[P+](CCCCCC)(CCCCCC)CCCCCC (tested in a mixture with another compound) | 19.3 µM (active) | 4.33 µM (active) |  | 2.17 µM (active) | 20 µM (active) | 71 µM (active) | inactive | 1.26 µM (active) | 20 µM (active) | 22.5 µM (active) | 22.5 µM (active) |  | 24.3 µM (active) |  |  | 0.692 µM (active) | inactive
CCOP(=S)(OCC)OC(Cl)C(Cl)(Cl)Cl (stereo not drawn) | inactive | inactive |  | inactive | 79.6 µM (active) | 31.7 µM (active) | 28.3 µM (active) | inactive | 39.9 µM (active) | 3.99 µM (active) | 35.6 µM (active) | 3.99 µM (active) |  |  |  |  | 35.6 µM (active)
CCCN(CCC)CCc1c[nH]c2ccccc12 | inactive | inactive |  | inactive | inactive | inactive | inactive | 0.351 µM (active) |  | inactive |  | inactive | inactive |  |  |  | inactive
CCCSP(=O)(OCC)SCCC | inactive | inactive |  |  |  |  |  |  |  |  |  |  |  |  |  | inactive | 
Oc1cccc(-c2ccccc2)c1 | inactive |  | inactive | 48.6 µM (active) | inactive | inactive | inactive |  | 35.6 µM (active) |  | 17.8 µM (active) |  | inactive |  |  | inactive | inactive
COP(=S)(OC)Oc1cc(Cl)c(Br)cc1Cl | inactive |  | inactive | 12.2 µM (active) | inactive | inactive | inactive | inactive | 17.8 µM (active) | 5.64 µM (active) | 11.2 µM (active) |  | inactive |  |  |  | 
C=CCC1=C(C)C(OC(=O)C2C(C=C(C)C)C2(C)C)CC1=O (stereo not drawn) | inactive | 55.3 µM (active) |  | 10.3 µM (active) | inactive |  | inactive | 30 µM (active) | 1.69 µM (active) | 6.71 µM (active) |  |  |  |  |  | 29.2 µM (active) | 
Oc1cc(Cl)c(Cl)c(Cl)c1 | inactive | 65 µM (active) |  | 29.1 µM (active) | inactive | inactive | inactive | 6.73 µM (active) | inactive | inactive |  | 53.5 µM (active) |  |  |  |  | inactive
CC(C)[C@H](C(=O)O[C@H](C#N)c1cccc(Oc2ccccc2)c1)c1ccc(Cl)cc1 | inactive |  | inactive | 4.32 µM (active) | inactive | inactive | inactive | inactive | 7.96 µM (active) |  |  | inactive | inactive |  |  | inactive | inactive
